# Assay results taken from article PMC11006913.
# Numbering of substitutions follows the chain as printed.
# Legend:
# Assay in all cases: PBM; 200 nM protein, PBS
# Conditions in all cases: dsDNA, one strand shown
# HOXC10 [1] = target: HOXC10 (Homo sapiens, UniProt Q9NYD6 254-340)
# HOXD13 [2] = target: HOXD13 (Homo sapiens, UniProt P35453 263-343, T313R)
# HOXD13 [3] = target: HOXD13 (Homo sapiens, UniProt P35453 263-343)
# HOXC10 [4] = target: HOXC10 (Homo sapiens, UniProt Q9NYD6 254-340, K271E)
# HOXD13 [5] = target: HOXD13 (Homo sapiens, UniProt P35453 263-343, T313A)
# PAX4 [6] = target: T1, PAX4 (Homo sapiens, UniProt O43316 9-242, R200K)
# T1 sequence: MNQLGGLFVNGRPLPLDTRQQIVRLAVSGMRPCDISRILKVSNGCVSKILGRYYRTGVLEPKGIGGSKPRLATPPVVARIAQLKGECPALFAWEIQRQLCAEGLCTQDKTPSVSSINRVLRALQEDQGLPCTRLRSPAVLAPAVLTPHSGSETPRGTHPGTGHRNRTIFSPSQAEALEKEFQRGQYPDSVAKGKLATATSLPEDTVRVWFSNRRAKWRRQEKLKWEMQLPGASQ
# PAX4 [7] = target: T2, PAX4 (Homo sapiens, UniProt O43316 9-242, R227W)
# T2 sequence: T1 sequence with K192R, R219W
# CRX = CRX (Homo sapiens, UniProt O43186 26-111, R41L)
# ALX4 [8] = target: ALX4 (Homo sapiens, UniProt Q9H161 200-286)
# ALX4 [9] = target: ALX4 (Homo sapiens, UniProt Q9H161 200-286, Q225E)
# HOXA2 [10] = target: HOXA2 (Homo sapiens, UniProt O43364 129-215, R185T)
# HOXA2 [11] = target: HOXA2 (Homo sapiens, UniProt O43364 129-215, R185K)
# VAX1 [12] = target: VAX1 (Homo sapiens, UniProt Q5SQQ9 86-172)
# VAX1 [13] = target: VAX1 (Homo sapiens, UniProt Q5SQQ9 86-172, T142I)
# HOXA2 [14] = target: HOXA2 (Homo sapiens, UniProt O43364 129-215, Y150S)
# HOXA2 [15] = target: HOXA2 (Homo sapiens, UniProt O43364 129-215)
# VAX1 [16] = target: VAX1 (Homo sapiens, UniProt Q5SQQ9 86-172, K157R)
# PAX4 [17] = target: T3, PAX4 (Homo sapiens, UniProt O43316 9-242)
# T3 sequence: T1 sequence with K192R
# PAX4 [18] = target: T4, PAX4 (Homo sapiens, UniProt O43316 9-242, R200Q)
# T4 sequence: T1 sequence with K192Q
# PAX4 [19] = target: T5, PAX4 (Homo sapiens, UniProt O43316 9-242, F177V)
# T5 sequence: T1 sequence with F169V, K192R
# PAX4 [20] = target: T6, PAX4 (Homo sapiens, UniProt O43316 9-242, F177Y)
# T6 sequence: T1 sequence with F169Y, K192R
# ALX3 [21] = target: ALX3 (Homo sapiens, UniProt O95076 139-225, N203Q)
# ALX3 [22] = target: ALX3 (Homo sapiens, UniProt O95076 139-225)
# ALX3 [23] = target: ALX3 (Homo sapiens, UniProt O95076 139-225, L168Q)
# ALX3 [24] = target: ALX3 (Homo sapiens, UniProt O95076 139-225, L168V)
# ALX3 [25] = target: ALX3 (Homo sapiens, UniProt O95076 139-225, N203S)
# ALX3 (Homo sapiens, UniProt O95076 139-225, N203S), sequence (O95076 139-225 N203S): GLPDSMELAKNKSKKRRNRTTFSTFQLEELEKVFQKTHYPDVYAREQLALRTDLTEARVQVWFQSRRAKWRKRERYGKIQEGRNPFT
# HOXC10 (Homo sapiens, UniProt Q9NYD6 254-340), sequence (Q9NYD6 254-340): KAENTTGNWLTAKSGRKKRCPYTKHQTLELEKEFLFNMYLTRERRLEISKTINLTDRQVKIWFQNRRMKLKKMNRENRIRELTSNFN
# HOXC10 (Homo sapiens, UniProt Q9NYD6 254-340, K271E), sequence (Q9NYD6 254-340 K271E): as the sequence (Q9NYD6 254-340) above, with K18E counted along it
# ALX4 (Homo sapiens, UniProt Q9H161 200-286), sequence (Q9H161 200-286): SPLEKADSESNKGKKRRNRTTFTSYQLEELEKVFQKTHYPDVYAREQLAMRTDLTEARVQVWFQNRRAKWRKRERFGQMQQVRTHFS
# ALX4 (Homo sapiens, UniProt Q9H161 200-286, Q225E), sequence (Q9H161 200-286 Q225E): as the sequence (Q9H161 200-286) above, with Q26E counted along it
# HOXA2 (Homo sapiens, UniProt O43364 129-215, Y150S), sequence (O43364 129-215 Y150S): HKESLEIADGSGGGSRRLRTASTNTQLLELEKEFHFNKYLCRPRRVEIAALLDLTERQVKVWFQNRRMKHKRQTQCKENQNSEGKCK
# HOXD13 (Homo sapiens, UniProt P35453 263-343, T313A), sequence (P35453 263-343 T313A): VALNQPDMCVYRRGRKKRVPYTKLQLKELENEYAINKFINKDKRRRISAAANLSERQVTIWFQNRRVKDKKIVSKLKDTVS
# CRX, sequence (O43186 26-111 R41L): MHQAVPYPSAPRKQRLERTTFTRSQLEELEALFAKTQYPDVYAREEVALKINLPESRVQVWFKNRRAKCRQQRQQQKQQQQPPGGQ
# HOXD13 (Homo sapiens, UniProt P35453 263-343, T313R), sequence (P35453 263-343 T313R): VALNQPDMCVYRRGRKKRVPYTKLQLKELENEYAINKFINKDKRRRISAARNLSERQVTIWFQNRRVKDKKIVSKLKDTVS
# HOXD13 (Homo sapiens, UniProt P35453 263-343), sequence (P35453 263-343): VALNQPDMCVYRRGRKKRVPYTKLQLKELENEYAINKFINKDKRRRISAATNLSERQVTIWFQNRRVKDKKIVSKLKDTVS
# ALX3 (Homo sapiens, UniProt O95076 139-225, L168V), sequence (O95076 139-225 L168V): as the sequence (O95076 139-225 N203S) above, with L30V, S65N counted along it
# HOXA2 (Homo sapiens, UniProt O43364 129-215, R185K), sequence (O43364 129-215 R185K): as the sequence (O43364 129-215 Y150S) above, with S22Y, R57K counted along it
# ALX3 (Homo sapiens, UniProt O95076 139-225), sequence (O95076 139-225): as the sequence (O95076 139-225 N203S) above, with S65N counted along it
# VAX1 (Homo sapiens, UniProt Q5SQQ9 86-172, K157R), sequence (Q5SQQ9 86-172 K157R): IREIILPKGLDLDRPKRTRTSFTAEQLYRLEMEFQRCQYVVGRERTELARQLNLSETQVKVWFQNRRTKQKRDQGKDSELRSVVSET
# VAX1 (Homo sapiens, UniProt Q5SQQ9 86-172), sequence (Q5SQQ9 86-172): as the sequence (Q5SQQ9 86-172 K157R) above, with R72K counted along it
# HOXA2 (Homo sapiens, UniProt O43364 129-215), sequence (O43364 129-215): as the sequence (O43364 129-215 Y150S) above, with S22Y counted along it
# ALX3 (Homo sapiens, UniProt O95076 139-225, N203Q), sequence (O95076 139-225 N203Q): as the sequence (O95076 139-225 N203S) above, with S65Q counted along it
# ALX3 (Homo sapiens, UniProt O95076 139-225, L168Q), sequence (O95076 139-225 L168Q): as the sequence (O95076 139-225 N203S) above, with L30Q, S65N counted along it
# VAX1 (Homo sapiens, UniProt Q5SQQ9 86-172, T142I), sequence (Q5SQQ9 86-172 T142I): as the sequence (Q5SQQ9 86-172 K157R) above, with T57I, R72K counted along it
# HOXA2 (Homo sapiens, UniProt O43364 129-215, R185T), sequence (O43364 129-215 R185T): as the sequence (O43364 129-215 Y150S) above, with S22Y, R57T counted along it
sequence,measurement,setting,value
GGAGGCCC,binding signal,HOXC10 [1],"10 upbm affinity estimate (log intensity, higher = more binding, comparable within an allelic series)"
same,binding signal,HOXD13 [2],"9.34 upbm affinity estimate (log intensity, higher = more binding, comparable within an allelic series)"
same,binding signal,HOXD13 [3],"9.46 upbm affinity estimate (log intensity, higher = more binding, comparable within an allelic series)"
same,binding signal,HOXC10 [4],"9.99 upbm affinity estimate (log intensity, higher = more binding, comparable within an allelic series)"
same,binding signal,HOXD13 [5],"9.59 upbm affinity estimate (log intensity, higher = more binding, comparable within an allelic series)"
TAATACGA,binding signal,HOXC10 [1],"11 upbm affinity estimate (log intensity, higher = more binding, comparable within an allelic series)"
same,binding signal,PAX4 [6],"11.6 upbm affinity estimate (log intensity, higher = more binding, comparable within an allelic series)"
same,binding signal,PAX4 [7],"10.9 upbm affinity estimate (log intensity, higher = more binding, comparable within an allelic series)"
same,binding signal,CRX,"10.4 upbm affinity estimate (log intensity, higher = more binding, comparable within an allelic series)"
CTGGTGGC,binding signal,HOXC10 [1],"9.99 upbm affinity estimate (log intensity, higher = more binding, comparable within an allelic series)"
same,binding signal,ALX4 [8],"7.93 upbm affinity estimate (log intensity, higher = more binding, comparable within an allelic series)"
same,binding signal,ALX4 [9],"8.14 upbm affinity estimate (log intensity, higher = more binding, comparable within an allelic series)"
same,binding signal,HOXC10 [4],"10.1 upbm affinity estimate (log intensity, higher = more binding, comparable within an allelic series)"
GGCACGCC,binding signal,HOXC10 [1],"10 upbm affinity estimate (log intensity, higher = more binding, comparable within an allelic series)"
same,binding signal,HOXA2 [10],"6.97 upbm affinity estimate (log intensity, higher = more binding, comparable within an allelic series)"
same,binding signal,HOXA2 [11],"10.1 upbm affinity estimate (log intensity, higher = more binding, comparable within an allelic series)"
same,binding signal,HOXC10 [4],"10 upbm affinity estimate (log intensity, higher = more binding, comparable within an allelic series)"
same,binding signal,VAX1 [12],"6.93 upbm affinity estimate (log intensity, higher = more binding, comparable within an allelic series)"
same,binding signal,VAX1 [13],"7.04 upbm affinity estimate (log intensity, higher = more binding, comparable within an allelic series)"
same,binding signal,HOXA2 [14],"10.3 upbm affinity estimate (log intensity, higher = more binding, comparable within an allelic series)"
same,binding signal,HOXA2 [15],"7.03 upbm affinity estimate (log intensity, higher = more binding, comparable within an allelic series)"
same,binding signal,VAX1 [16],"6.97 upbm affinity estimate (log intensity, higher = more binding, comparable within an allelic series)"
ATGCATAA,binding signal,HOXC10 [1],"11.2 upbm affinity estimate (log intensity, higher = more binding, comparable within an allelic series)"
same,binding signal,ALX4 [8],"10.3 upbm affinity estimate (log intensity, higher = more binding, comparable within an allelic series)"
same,binding signal,ALX4 [9],"9.57 upbm affinity estimate (log intensity, higher = more binding, comparable within an allelic series)"
same,binding signal,HOXC10 [4],"10.9 upbm affinity estimate (log intensity, higher = more binding, comparable within an allelic series)"
CGTGATAA,binding signal,HOXC10 [1],"10.9 upbm affinity estimate (log intensity, higher = more binding, comparable within an allelic series)"
CCCCACCG,binding signal,HOXC10 [1],"10.2 upbm affinity estimate (log intensity, higher = more binding, comparable within an allelic series)"
same,binding signal,PAX4 [6],"9.41 upbm affinity estimate (log intensity, higher = more binding, comparable within an allelic series)"
same,binding signal,PAX4 [17],"9.56 upbm affinity estimate (log intensity, higher = more binding, comparable within an allelic series)"
same,binding signal,PAX4 [18],"9.46 upbm affinity estimate (log intensity, higher = more binding, comparable within an allelic series)"
same,binding signal,PAX4 [19],"9.14 upbm affinity estimate (log intensity, higher = more binding, comparable within an allelic series)"
same,binding signal,HOXC10 [4],"10.1 upbm affinity estimate (log intensity, higher = more binding, comparable within an allelic series)"
same,binding signal,PAX4 [20],"9.27 upbm affinity estimate (log intensity, higher = more binding, comparable within an allelic series)"
same,binding signal,PAX4 [7],"9.33 upbm affinity estimate (log intensity, higher = more binding, comparable within an allelic series)"
AGCTGGCG,binding signal,HOXC10 [1],"9.96 upbm affinity estimate (log intensity, higher = more binding, comparable within an allelic series)"
same,binding signal,ALX3 [21],"7.77 upbm affinity estimate (log intensity, higher = more binding, comparable within an allelic series)"
same,binding signal,HOXC10 [4],"9.94 upbm affinity estimate (log intensity, higher = more binding, comparable within an allelic series)"
same,binding signal,ALX3 [22],"7.78 upbm affinity estimate (log intensity, higher = more binding, comparable within an allelic series)"
same,binding signal,ALX3 [23],"7.68 upbm affinity estimate (log intensity, higher = more binding, comparable within an allelic series)"
same,binding signal,ALX3 [24],"7.73 upbm affinity estimate (log intensity, higher = more binding, comparable within an allelic series)"
same,binding signal,ALX3 [25],"7.86 upbm affinity estimate (log intensity, higher = more binding, comparable within an allelic series)"
